Experimental data published in PubChem BioAssay (EPA / NIEHS).
Active and inactive are the calls of the source. How the source made its calls: active means hit-call score of the fitted dose curve at least 0.9, where 1 is the maximum; inactive means score below 0.9.

Test: ATG_CMV_CIS: Attagene CIS-FACTORIAL HepG2 Assay for human CMV (Internal Marker) (AID 2282928);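 further: endpoint acts as a background internal control marker rather than a target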
Details: HepG2 CMV promoter reporter, transcription factor profiling; actives raise or lower the signal
Description: ATG_CIS is a cell-based, multiplexed-readout assay that uses HepG2, a human liver cell line, with measurements taken at 24 hours after chemical dosing in a 24-well plate.ATG_CMV_CIS is one of 52 assay component(s) measured or calculated from the ATG_CIS assay. It is designed to make measurements of mRNA induction, a form of inducible reporter, as detected with fluorescence intensity signals by Reverse transcription polymerase chain reaction (RT-PCR) and Capillary electrophoresis technology.Data from the assay component ATG_CMV_CIS was analyzed into 1 assay endpoint. This assay endpoint, ATG_CMV_CIS, was analyzed with bidirectional fitting relative to DMSO as the negative control and baseline of activity. Using a type of inducible reporter, measures of mRNA for gain or loss-of-signal activity can be used to understand the background control at the transcription factor-level as they relate to the gene . Furthermore, this assay endpoint can be referred to as a secondary readout, because this assay has produced multiple assay endpoints where this one serves a background control function. To generalize the intended target to other relatable targets, this assay endpoint is annotated to the background measurement intended target family, where the subfamily is internal marker.
Human liver HepG2 cells are transiently transfected with multiple reporter transcription units (MRTUs) in 6-well plates using FuGene 6 reagent (Roche; 3 ml FuGene/1 mg DNA). The MRTU constructs are regulated by a cis-regulating element (promoter). […] A major difference between the CIS and TRANS system is that in CIS activities of endogenous TFs are measured, whereas the TRANS assay evaluates changes in activities of exogenous, chimeric NR-Gal4 proteins. […] At the end of 24 hour incubation, total RNA was isolated using TriZol reagent (Invitrogen). The isolated RNA is then reverse-transcribed using oligo(dT) primer and Mo-MLV reverse transcriptase (Invitrogen) with DNAse I (Ambion) treatment for 30 min. The one-tenth of the produced cDNA was amplified by PCR using Taq DNA polymerase (Invitrogen) and two reporter sequence-specific primers. The PCR products were fluorescently labeled by primer extension with 6-arboxyfluorescein (6-FAM) 5'-labeled reporter sequence-specific primer (2 min at 95 C, 20 s at 68 C and 10 min at 72 C) and these products were digested with 5U of HpaI (New England Biolabs) for 2h at 37 C. The fragments were purified using Qiaquick PCR columns (Qiagen), analyzed on an ABI 3130xL genetic analyzer (Applied Biosystems) with peak positions identified by using a set of X-rhodamine (ROX)-labeled MapMarker1000 molecular weight standards (BioVentures). The raw capillary electrophoresis data was processed using Attagraph software (Attagene).

SMILES	outcome	AC50
N#Cc1ccc(O)cc1	inactive	
OCC(F)(F)OC(F)(F)C(F)(F)OC(F)(F)C(F)(F)OC(F)(F)CO	inactive	
C=CC(=O)OCC(F)(F)C(F)F		150 µM (active)
Cc1cccc(N)c1	inactive	
CCCCc1ccc(O)cc1		71.4 µM (active)
ClC(Cl)c1ccccc1	inactive	
CCCCN(CCCC)SN(C)C(=O)Oc1cccc2c1OC(C)(C)C2	inactive	
O=P(Oc1ccccc1)(Oc1ccccc1)Oc1ccccc1	inactive	
CCC(C)(C)c1ccc(O)cc1		49 µM (active)
O=C(CBr)OCc1ccccc1	inactive	
O=C(O)C=CC(F)(C(F)(F)F)C(F)(F)F	inactive	
O=S(=O)(c1ccc(O)cc1)c1ccc(O)cc1	inactive	
Cc1ccc(C(=O)Cl)cc1	inactive	
CCOP(=S)(OCC)SCSc1ccc(Cl)cc1	inactive	
OCC(F)(F)OC(F)(F)C(F)(F)OC(F)(F)CO	inactive	
OCC1CO1 (stereo not given)	inactive	
O=C(O)C(F)(F)OC(F)(F)C(F)(F)OC(F)(F)C(=O)O	inactive	
CCCCOCC1CO1 (stereo not given)	inactive	
C=C(C)C(=O)OCC1CO1 (stereo not given)	inactive	
c1ccc2c(c1)Nc1ccccc1S2		21.3 µM (active)

SMILES	outcome	AC50
CCCCC(CC)COC(=O)c1c(Br)c(Br)c(Br)c(Br)c1C(=O)OCC(CC)CCCC (stereo not given)	inactive	
CCN(CC)c1ccccc1	inactive	
Cn1[nH]nnc1=S	inactive	
CC1(C)CN=C(NN=C(/C=C/c2ccc(C(F)(F)F)cc2)/C=C/c2ccc(C(F)(F)F)cc2)NC1	inactive	
CC(C)(C)OOC(C)(C)C	inactive	
CC(O)C#N (stereo not given)	inactive	
CCCCOCCOP(=O)(OCCOCCCC)OCCOCCCC	inactive	
CN(C)C(=O)Cl	inactive	
CCOC(=O)c1ccccc1N	inactive	
O=NN1CCCC1	inactive	
c1cc2c3c(cccc3c1)CC2	inactive	
N#Cc1cc([N+](=O)[O-])ccc1N	inactive	
Cc1ccc(N)cc1N	inactive	
NNC(N)=S	inactive	
O=c1[nH]c2ccccc2c(=O)o1	inactive	
CC1=C(C(=O)Nc2ccccc2)S(=O)(=O)CCO1		45.4 µM (active)
CC(Cl)CN(C)C (stereo not given)	inactive	
CCCCc1ccccc1	inactive	
CSC(C)(C)C=NO	inactive	
CCOP(=S)(S)OCC	inactive	
